# Screening results: PubChem BioAssay, National Center for Advancing Translational Sciences (NCATS)
# An excerpt weighted towards active compounds, which were near 14% of everything screened.
# Marburg entry inh = inhibitors of Marburg virus binding or cell entry | hit rate 1.8% among 300,000 | AID 540276 | Marburg virus pseudotyped entry inhibition, cell reporter | Potency, µM (highest dose often 37.8 µM), for inactives: at the highest dose activity change, negative = inhibition, most hits filed as inhibitors; calls by dose curve; tested in HEK293 cells; further: potency means the concentration at half of the fitted maximal effect
# HCMV antiviral = human cytomegalovirus inhibition | HFF cells, HCMV-luciferase reporter, 72 h; stronger effect = lower value | activity change, negative = inhibition, % at 57.5 µM | hit rate 4.5% among 410,000 | AID 1259415; in the data active means activity change below about -60%; inconclusive means no clear call, values can overlap the other calls; inactive means above about -39%
#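 Two-dose cell screen: HFF monolayers treated with compounds and infected with luciferase-expressing HCMV at 1 PFU/cell, 72 h at 37C, then lysed for luciferase measurement.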
# LASV entry inh = blocks Lassa virus binding to or entry into cells | hit rate 1.2% among 300,000 | AID 540256 | Lassa virus pseudotype entry inhibition, cell reporter | Potency, µM (doses to about 37.9 µM), for inactives: top-dose activity change, negative = inhibition, hits mostly inhibitors; calls by dose curve; tested in HEK293 cells; further: potency means the concentration at half of the fitted maximal effect; nearly all actives have a fitted effect of over 50% in size
# Pf growth 96h = inhibits malaria parasite growth, 96 h | hit rate 6.9% among 320,000 | P. falciparum luciferase reporter growth, 96 h | Potency, µM (top dose mostly 28.7 µM), inactives show at the top dose activity change, negative = inhibition, usual class: inhibitors; further: potency means the concentration at half of the fitted maximal effect
#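 96 h incubation, 37 C, 5% CO2, of luciferase-reporter P. falciparum-infected RBCs (2% hematocrit, 0.05% parasitemia final) with test compounds; endpoint luminescence.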
# HCV inhibitor = blocks hepatitis C virus. Huh7.5.1 HCVcc-Cre infection, luciferase reporter, 44 h. hit rate 3.4% among 340,000. Potency, µM (doses to about 41.8 µM), for the others: at the top dose activity change, negative = inhibition, usual class: inhibitors. AID 651820; further: potency means the concentration at half of the fitted maximal effect
#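 Infectious HCV cell culture screen: compound-treated cells (1,000/well, pre-plated 4 h) are infected with HCVcc-Cre at roughly 0.5 moi and grown 44 h. Infection is quantified by luciferase signal after 15 min substrate incubation at room temperature.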
# Pf growth 48h = P. falciparum growth inhibition at 48 hours (one generation); P. falciparum luciferase growth in erythrocytes, 48 h; Potency, µM (doses to about 28.7 µM), for inactives: at the top dose activity change, negative = inhibition, actives largely listed as inhibitors; hit rate 5.9% among 310,000; further: potency means the concentration at half of the fitted maximal effect
#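 Growth was read as firefly luciferase luminescence after a 48 h, 37 C, 5% CO2 exposure of compounds to reporter-bearing P. falciparum cultures (0.1% parasitemia, 2% hematocrit final) in Albumax-supplemented RPMI 1640.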
# * = called active by the depositor; ? = inconclusive; · = no result given; [ ] = another dose, or the depositor's remark. Unless noted, the call rests on the fitted dose curve; in most records, active means well fitted inhibition curve with a large enough effect; inconclusive means small, poorly fitted or top-dose-only effect, or another doubt; inactive means no such curve, though single readings can be large or run the other way. On the % scale 0 is the no-effect control and ±100 the full control effect.
SMILES,Marburg entry inh,HCMV antiviral,LASV entry inh,Pf growth 96h,HCV inhibitor,Pf growth 48h
NCCCC[C@H]1CNC(=O)C(=O)N1CCC12CC3CC(CC(C3)C1)C2,·,-11,·,7.4µM*,21%,12µM*
O=C1C(=O)N(CNc2ccccn2)c2ccccc21,?,-68*,?,?,-6%,7%
COc1ccc(-c2nc3ccccc3c(=O)n2CCOc2c(C)cccc2C)cc1,9%[46.1 µM],-27,3%,-78%,-29%,12µM*
CC(C)(C)OC(=O)N1CCC(c2c(C(=O)Nc3ccc4c(c3)OCCO4)cnn2-c2ccc(F)cc2)CC1,·,-6,?,·,·,·
COc1ccc(CCNC(=S)N2CCN(S(=O)(=O)c3ccccc3)CC2)cc1,-4%,11,-17%,?,?,10µM*
C#CCOCCOCCOCCNc1nc(N2CCN(C(=O)CCCCCCCCCCNC(=O)[C@H]([C@@H](C)CC)n3cc(CCCCCN)nn3)CC2)nc(N2CCN(C(=O)CCCCCCCCCCNC(=O)[C@H]([C@@H](C)CC)n3cc(CCCCN=C(N)N)nn3)CC2)n1,·,·,·,2.9µM*,?,?
COc1cc(C(=O)NCCN2C(=O)S/C(=C\c3ccc(F)cc3)C2=O)ccc1OCC(=O)N1CCOCC1,·,·,·,5%,12%,0%
COc1ccc(/C=C/C(=O)Nc2ccccc2C(N)=O)cc1S(=O)(=O)N1CCOCC1,-12%[46.1 µM],-23,9%,4.1µM*,0%,?
COc1cc(NC(=O)NCCn2nnc3cc(S(=O)(=O)N(C)C)ccc32)cc(OC)c1OC,·,7,4%[46.1 µM],·,·,·
COc1ccc(NC(=O)c2cc(C)no2)cc1OC,-7%[46.1 µM],19,?,?,-11%,-4%
CCn1nc(C)c(CN2CCC(C(=O)Nc3cccc(-c4cccc(F)c4)c3)CC2)c1C,·,-21,·,4%,?,10µM*
O=C(CSc1oc(-c2ccc(F)cc2)nc1S(=O)(=O)c1ccccc1)NCC1CCCO1 (stereo unspecified),?,-64*,-20%,-98%,-8%,-3%
CC1(C)CC(=O)C2=C(C1)N(c1ccc(Cl)cc1)C(=O)C2(O)C(F)(F)F (stereo unspecified),-23%,-15,-3%,-9%,-8%,4%
CCN1C/C(=C/c2ccc(N3CCOCC3)cc2)C(=O)/C(=C/c2ccc(N3CCOCC3)cc2)C1,?,-102*,?,4.1µM*,?,7.4µM*
O=S(=O)(/C=C/c1ccccc1)N1CCN(c2nc(-c3cccnc3)nc3ccccc23)CC1,11µM*,?,?,?,?,?
Cc1ccc(CNC(=O)CC(C)CC2=NS(=O)(=O)c3ccccc3N2)cc1 (stereo unspecified),·,2,3%[46.1 µM],·,·,·
Cc1ccc(Cl)cc1N(Cc1ccc(C(=O)NCc2cccnc2)cc1)S(=O)(=O)c1ccccc1,27%,17,-11%,13µM*,33%,?
COc1cccc(N2C(=O)C(CC(=O)Nc3cccc(F)c3)N(C3CCCC3)C2=O)c1 (stereo unspecified),·,2,-21%[46.1 µM],·,·,·
COc1ccc(C(=O)Nc2ccc3nc4c(c(Nc5ccc(OC)c(OC)c5)c3c2)CCCC4)c(OC)c1,?,-92*,-11%[46.1 µM],·,·,·
CN(CC(=O)Nc1ccc(F)c(F)c1)S(=O)(=O)c1cccc2cccnc12,·,27,·,13µM*,?,2%
Cn1c(=O)[nH]c(=O)c2c1nc(SCCCO)n2CCCc1ccccc1,·,42,·,96%,-8%,0%
COc1ccccc1N(C)S(=O)(=O)c1ccc(Cl)c(C(=O)NNC(=O)c2ccccc2O)c1,·,?,·,5%,?,34%
COc1ccc(S(=O)(=O)NCc2ccco2)c2ccccc12,3%,-66*,15%,·,3%,-5%
Nc1nnc(/C=C/c2ccccc2Cl)s1,7.1µM*,79,?,144%,9%,109%
Cc1ccc(OCC(=O)NNC(=O)c2cc(S(=O)(=O)N(C)C)ccc2N2CCCC2)cc1,·,-20,·,·,·,·
SMILES,Marburg entry inh,HCMV antiviral,LASV entry inh,Pf growth 96h,HCV inhibitor,Pf growth 48h
COc1ccc(NC(=O)CNC(=O)Cn2cnc3sc(C)c(C)c3c2=O)cc1OC,3%[46.1 µM],?,24%[46.1 µM],10µM*,21%,1%
CCOC(=O)c1nc2nc(-c3cccs3)cc(C(F)(F)F)n2n1,-8%,-25,-3%,8.3µM*,?,23%
COc1ccc(NC(=O)CSc2nnc3c4c(nc(-c5ccccc5)n23)CC(C)(C)OC4)cc1,-5%,?,?,?,?,-104%
COc1cccc(-n2c([S-])c(C(=O)Nc3ccc(C(F)(F)F)cc3)[n+]3ccccc23)c1,·,·,·,1%,·,?
CS(=O)(=O)c1ccc(C(=O)NCCN2C(=O)S/C(=C\c3cccnc3)C2=O)cc1[N+](=O)[O-],10µM*,-114*,21µM*,?,?,5.2µM*
N=C1C(c2nc3ccccc3s2)=C(O)CN1C1CCCCC1,·,-4,·,47%,10%,3%
COc1ccc(C(=O)CSc2nc3cccnc3n2C)cc1,?,?,2%,3.7µM*,?,10%
CCCS(=O)(=O)N1CCC(C(=O)NCCCOC)CC1,20%,26,11%,59%,20%,14%
O=C(CSc1nc2c([nH]c3ccccc32)c(=O)n1-c1ccccc1)Nc1ccccc1F,·,31,4%[46.1 µM],·,·,·
COc1cccc(OCC(=O)O/N=C(\N)c2ccc(OC)c(OC)c2)c1,17%,45,-9%,6.6µM*,?,15%
CCCNC(=O)N[C@H]1CC[C@@H](CCn2cc(-c3cccc(F)c3)nn2)O[C@@H]1CO,·,9,·,·,·,·
O=C(Nc1cccc(S(=O)(=O)N2CCOCC2)c1)c1cccc(S(=O)(=O)N2CCCC2)c1,-16%,-12,-20%,?,?,?
O=C(NCc1cccnc1)c1ccc(NS(=O)(=O)c2ccc(F)cc2)cc1,-16%[46.1 µM],-8,28%[46.1 µM],6.6µM*,4%,?
Cc1ccc(S(=O)(=O)N2[C@@H](c3ccc(Cl)cc3)C(C(=O)O)=CC[C@H]2c2ccc(Cl)c(Cl)c2)cc1,·,-64*,·,?,15%,?
Cc1onc(-c2c(Cl)cccc2Cl)c1/C(N)=N/OC(=O)C(C)(C)C,6%,8,?,8.3µM*,8%,12µM*
COc1cc(NCCCn2cnc(C(=O)Nc3ccc(C)c(C)c3)n2)cc(OC)c1OC,·,-3,·,·,8%,·
O=C(NC1CC(=O)N(c2cccc(F)c2)C1)c1ccc(Br)o1 (stereo unspecified),·,-35,-22%[46.1 µM],·,·,·
COc1ccc(CCNC(=O)C2CCN(C(=O)c3ccc(Br)cc3)CC2)cc1OC,·,27,·,218%,-27%,-15%
OC(COCC1COc2ccccc2O1)CN1CCN(c2ccccn2)CC1 (stereo unspecified),-5%[46.1 µM],-66*,-12%[46.1 µM],-23%,?,-4%
Cc1ccccc1NC(=O)c1ccc(F)c(S(=O)(=O)N2CCN(c3ccccn3)CC2)c1,-6%,?,?,·,?,13µM*
